PubChem BioAssay (NCATS)
Inconclusive results are not listed. Entries that show only a call come without a potency. Active and inactive are the calls of the source. Unless noted, calls follow the shape of the dose curve; as a rule, active = well fitted curve in the direction sought with a large enough effect; inconclusive = small, poorly fitted or top-dose-only effect, or another doubt; inactive = no such curve, though single readings can be large; an effect the other way counts as inactive or inconclusive. Numbered stars: 1 amine (or outer) side, 2 acyl side, 3 side chain; on linkers, the order of the positions; unused ones are H or OH. Bridge positions count the residues as written; N and C are the ends. Square brackets hold non-standard residues; d marks the D form. Peptide text beside a SMILES is read from it. * marks the point of attachment. ξ: configuration not given here. ΔAla(E,3-NHCONH2) = NC(=O)N/C=C(/N)C(=O)O; X1 = NC1=NCCC(C(N[*:1])C(=O)[*:2])N1; ξβ3hOrn = NCCCC(N)CC(=O)*; Dap = NC[CH](N)C(=O)O

What was measured:
[1] = target: Cytochrome P450 3A4 (Homo sapiens) (UniProt P08684); experiment: qHTS Assay for Inhibitors and Substrates of Cytochrome P450 3A4 (AID 884); also: nearly all actives have a fitted effect of over 50% in size; also: potency is read from the fitted curve at half-maximal effect
In short: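 Luminescent readout of luciferin produced by CYP3A4 (20 nM) dealkylation of Luciferin-PPXE, 25 uM (its KM). NADPH-driven reaction ran 60 min at RT after 10 min compound preincubation; data scaled to 57 uM ketoconazole as 100% inhibition.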

[2] = target: Cytochrome P450 3A4 (Homo sapiens) (UniProt P08684); experiment: qHTS Assay for Activators of Cytochrome P450 3A4 (AID 885); also: nearly all actives have a fitted effect of over 65% in size
In short: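 Human CYP3A4 dealkylates Luciferin-PPXE to luciferin, which luciferase detection converts to light. Substrate was at its KM (25uM), buffer 200mM KPO4, reaction 60 min at RT.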

[3] = Confirmation and Secondary Assay for Modulators of Hemoglobin Beta Chain Splicing at IVS2 654 locus (AID 910);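 also: HeLa cells stably carrying EGFP split by mutant beta-globin IVS2-654 intron; per-well total GFP intensity by laser scanning cytometry after 2-day treatment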
In short: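 Readout: per-well total peak green fluorescence (488 nm ex, 500–520 nm em) from objects 5–250 µm, reflecting correct splicing of an EGFP-654 reporter. Compounds were applied for 2 days at 37 °C to overnight-plated HeLa EGFP-654 cells; controls were DMSO and 500 nM IVS2-654 PNA.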

[4] = Confirmation and Secondary Assay for Modulators of Hemoglobin Beta Chain Splicing at IVS2 705 locus (AID 930);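 also: HeLa cells stably expressing the EGFP-705 splicing reporter; GFP fluorescence per well restored by corrected splicing of the IVS2-705 intron in EGFP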
In short: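 Per-well GFP, captured at 1 x 8 µm resolution with 488 nm excitation, served as the read-out for HeLa EGFP-705 cells incubated 2 days with test compound versus DMSO.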

[5] = qHTS Assay for Lipid Storage Modulators (AID 1519; calls by dose curve); settings: Drosophila S3 cells, BODIPY lipid droplet/cell ratio, laser cytometry, cells loaded with oleic acid; for activity change, negative = inhibition: at 57.5 µM (top of the series)
In short: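 Cells seeded at 5,000 per well were treated with compounds over a concentration series and loaded with oleic acid (400 uM, as added). Lipid droplet fluorescence (488 nm excitation, 500-530 nm channel) was read by laser-scanning cytometry and normalized to 20 uM Triacsin C.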

[6] = target: Ubiquitin carboxyl-terminal hydrolase 1 (Homo sapiens) (UniProt O94782); experiment: Inhibitors of USP1/UAF1: Pilot qHTS (AID 504865);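 also: rhodamine fluorescence freed from ubiquitin-rhodamine substrate followed over time; top concentration of the series differs between compounds; nearly all actives have a fitted effect of over 35% in size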
In short: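 In 50mM HEPES pH 7.8 containing 0.5mM EDTA, 1mM TCEP, 0.1 mg/ml BSA and 0.01% Tween-20, 1nM USP1/UAF1 is exposed to compound for 15 min, then Ub-Rho (150nM final) is added and fluorescence is read over time.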

[7] = measured here: cell count channel max response
[8] = measured here: lipid channel max response

Chain of Ubiquitin carboxyl-terminal hydrolase 1 (Homo sapiens) (O94782 whole entry, looked up): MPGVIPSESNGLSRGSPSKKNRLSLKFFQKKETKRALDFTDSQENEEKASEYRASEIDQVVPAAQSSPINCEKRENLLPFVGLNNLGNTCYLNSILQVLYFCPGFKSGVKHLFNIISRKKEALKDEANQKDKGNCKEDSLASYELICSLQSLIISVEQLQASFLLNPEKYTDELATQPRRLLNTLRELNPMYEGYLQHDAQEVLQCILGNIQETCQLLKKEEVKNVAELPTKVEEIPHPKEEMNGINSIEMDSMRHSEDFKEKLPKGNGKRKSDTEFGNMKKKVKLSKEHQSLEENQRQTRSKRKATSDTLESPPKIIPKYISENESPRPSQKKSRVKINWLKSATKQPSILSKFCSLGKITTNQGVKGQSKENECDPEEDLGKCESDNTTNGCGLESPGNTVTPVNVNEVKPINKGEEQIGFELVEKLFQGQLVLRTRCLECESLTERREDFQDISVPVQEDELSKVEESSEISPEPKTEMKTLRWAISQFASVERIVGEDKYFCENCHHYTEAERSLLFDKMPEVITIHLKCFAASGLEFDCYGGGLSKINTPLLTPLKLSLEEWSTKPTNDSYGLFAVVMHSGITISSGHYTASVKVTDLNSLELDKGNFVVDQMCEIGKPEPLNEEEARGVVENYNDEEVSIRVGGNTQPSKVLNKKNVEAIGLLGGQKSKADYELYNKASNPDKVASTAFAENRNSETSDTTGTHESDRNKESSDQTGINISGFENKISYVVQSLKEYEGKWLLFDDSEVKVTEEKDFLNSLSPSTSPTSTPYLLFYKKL
Chain of Cytochrome P450 3A4 (Homo sapiens) (P08684 whole entry, looked up): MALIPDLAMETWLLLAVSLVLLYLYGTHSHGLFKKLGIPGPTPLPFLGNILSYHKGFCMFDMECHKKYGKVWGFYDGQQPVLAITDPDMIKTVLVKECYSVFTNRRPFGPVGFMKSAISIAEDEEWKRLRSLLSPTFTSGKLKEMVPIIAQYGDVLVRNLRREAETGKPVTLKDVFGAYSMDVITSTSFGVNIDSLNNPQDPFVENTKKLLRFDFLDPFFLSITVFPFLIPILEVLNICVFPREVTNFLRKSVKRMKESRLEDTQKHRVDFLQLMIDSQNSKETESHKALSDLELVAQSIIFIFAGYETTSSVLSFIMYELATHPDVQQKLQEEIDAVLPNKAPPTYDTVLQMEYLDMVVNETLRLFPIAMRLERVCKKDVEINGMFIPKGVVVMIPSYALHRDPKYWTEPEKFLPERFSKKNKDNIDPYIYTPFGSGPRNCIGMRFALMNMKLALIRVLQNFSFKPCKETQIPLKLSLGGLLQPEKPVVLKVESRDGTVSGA

Compound | Potency [1] | Potency [2] | Potency [3] | Potency [4] | activity change, negative = inhibition [5] | max response [5, 7] [%] | max response [5, 8] [%] | Potency [6]
Cc1ccc2c(c1)CC[C@H]1CC(=O)CC[C@@]21C | 15.8 µM (active) | inactive | inactive | inactive | 2.54% (inactive) | -2.47 | 1.9 | inactive
CNc1ccccc1C(=O)N1CCc2c([nH]c3ccccc23)C1=O | 1 µM (active) | inactive | inactive | inactive | 8.02% (inactive) | 12.5 | 25.5 | inactive
O=c1cc(-c2ccccc2O)oc2cc(O)ccc12 | inactive | – | inactive | inactive | 8.08% (inactive) | 28.6 | 40 | inactive
OC/C=C/c1ccc(O)c(O)c1 | 15.8 µM (active) | inactive | inactive | inactive | 8.76% (inactive) | 13.5 | 23.8 | inactive
C=C(C)C1CC=C(CO)CC1 (stereo unspecified) | inactive | – | inactive | inactive | 0.669% (inactive) | -1.53 | 1.38 | inactive
Nc1ncnc2[nH]c(=O)[nH]c12 | inactive | – | inactive | inactive | 4.6% (inactive) | 1.75 | 6.43 | inactive
COc1ccc(C(=O)c2ccccc2)c(O)c1O | inactive | – | inactive | inactive | 1.94% (inactive) | -24.4 | -18 | inactive
NCCCC(N)CC(=O)NCC1NC(=O)C(CO)NC(=O)C(N)CNC(=O)C(C2CCN=C(N)N2)NC(=O)/C(=C\NC(N)=O)NC1=O (stereo not drawn) (H-[Dap]S[Dap](ξβ3hOrn)[ΔAla(E,3-NHCONH2)][X1]; lactam 1-C; configuration not given here) | inactive | – | inactive | inactive | 2.39% (inactive) | 15.4 | 21.2 | inactive
COC(=O)CC1C(C)(C)C(OC(C)=O)[C@@]2(O)C=C3C4CC(=O)OC(c5ccoc5)[C@]4(C)CCC3[C@@]1(C)C2=O (stereo partly specified) | 7.94 µM (active) | inactive | inactive | inactive | 10.4% (inactive) | 10.1 | 21.8 | inactive
COc1ccc2c(=O)c(CC(=O)O)coc2c1 | inactive | – | inactive | inactive | 4.63% (inactive) | 9.56 | 14.8 | inactive
COc1ccc(-c2cc(=O)c3c(O)c(OC)c(OC)c(OC)c3o2)cc1 | inactive | – | inactive | inactive | 5.49% (inactive) | 14.3 | 20.3 | inactive
CCOC(=O)CCC(=O)O[C@H]1C(O[C@@H]2C(C)[C@H](O[C@H]3C[C@@](C)(OC)C(O)C(C)O3)C(C)C(=O)OC(CC)[C@@](C)(O)C(O)[C@H](C)C(=O)C(C)C[C@]2(C)O)OC(C)CC1N(C)C (stereo partly specified) | 20 µM (active) | inactive | inactive | inactive | -0.5% (inactive) | 3.86 | 3.45 | inactive
CCCCCCCCCCCCCc1ccco1 | inactive | – | inactive | inactive | 1.58% (inactive) | -6.07 | 3.51 | inactive
CCCc1cc(OC)c2c(c1)OCO2 | 7.94 µM (active) | inactive | inactive | inactive | 11.5% (inactive) | -8.72 | 1.71 | inactive
CC(=O)NC(CC(=O)O)C(=O)O (stereo unspecified) | inactive | – | inactive | inactive | 2.97% (inactive) | 13.4 | 18 | inactive
OCc1ccccc1O[C@H]1OC(CO)C(O)C(O)C1O (stereo partly specified) | inactive | – | inactive | inactive | 3.66% (inactive) | 2.55 | 8.97 | inactive
CC1C(O)CC2C(C(=O)O)=CO[C@@H](O[C@H]3OC(CO)C(O)C(O)C3O)C21 (stereo partly specified) | inactive | – | inactive | inactive | 4.54% (inactive) | 10.9 | 15.2 | inactive
COC(=O)CC1C(C)(C)C(OC(C)=O)C2CC3C4CC(=O)OC(c5ccoc5)[C@]4(C)CCC3[C@@]1(C)C2=O (stereo partly specified) | 0.631 µM (active) | inactive | inactive | inactive | -20.8% (inactive) | 1.85 | -17.5 | inactive
Nc1nc2c(nc(Sc3ccc(Cl)cc3)n2C2OC(CO)C(O)C2O)c(=O)[nH]1 (stereo unspecified) | 15.8 µM (active) | inactive | inactive | inactive | 5.03% (inactive) | 14.6 | 19.6 | inactive
CC(C)/C(O)=C1/C(=O)OC(c2ccoc2)[C@@]2(C)C(O)C(O)[C@@]34OC5(C)OC67CC(C)(C(O)[C@@]6(O)C(O)[C@@]3(O5)C12)C(CC(=O)O)[C@@]74C (stereo partly specified) | 12.6 µM (active) | inactive | inactive | inactive | 0.873% (inactive) | -1.97 | 0.302 | inactive
COc1cc(-c2coc3cc(O[C@H]4OC(CO)C(O)C(O)C4O)c(OC)c(O)c3c2=O)cc(O)c1OC (stereo partly specified) | inactive | – | inactive | inactive | 7.43% (inactive) | 6.4 | 13.8 | inactive
CC(=O)OC1CC2C(C)(C)C(O)CC(O)[C@@]2(C)C2CC[C@@]3(C)C(=CC(=O)OC3c3ccoc3)[C@]12C (stereo partly specified) | 3.98 µM (active) | – | inactive | inactive | 0.404% (inactive) | -0.781 | 3.91 | inactive
C=C(C)C1Cc2c(ccc(C(=O)O)c2O)O1 (stereo unspecified) | inactive | – | inactive | inactive | 5.26% (inactive) | 17 | 23.8 | inactive

Compound | Potency [1] | Potency [2] | Potency [3] | Potency [4] | activity change, negative = inhibition [5] | max response [5, 7] [%] | max response [5, 8] [%] | Potency [6]
Cc1cc(=O)c2c(O)cc(O)c(C)c2o1 | 25.1 µM (active) | inactive | inactive | inactive | 14% (inactive) | 5.24 | 21.1 | inactive
COc1c(O)cccc1O | inactive | – | inactive | inactive | 5.35% (inactive) | -1.6 | 5.81 | inactive
CC(CCC(=O)O)C1CCC2C3CC(O)[C@@H]4CC(O)CC[C@]4(C)C3CC[C@@]12C (stereo partly specified) | inactive | – | inactive | inactive | 6.93% (inactive) | 12.9 | 20.4 | inactive
O=C1CC(c2ccc(O)c(O)c2)Oc2cc(O)cc(O)c21 (stereo unspecified) | 39.8 µM (active) | – | inactive | inactive | 17.7% (inactive) | -10.3 | 9.21 | inactive
COC1(C)CCC2OC2(C)CCC2C1CC2(C)C (stereo unspecified) | 10 µM (active) | inactive | inactive | inactive | 4.15% (inactive) | 6.3 | 11.9 | inactive
COc1ccc(/C=C/C(=O)c2ccc(O)cc2O)cc1OC | 1.26 µM (active) | inactive | inactive | inactive | -12.3% (inactive) | -8.55 | -18.6 | inactive
Nc1nc(Cl)c2ncn(C3OC(CO)C(O)C3O)c2n1 (stereo unspecified) | inactive | – | inactive | inactive | 1.75% (inactive) | -10 | -7.18 | inactive
C=CCSCC(N)C(=O)O (stereo unspecified) | inactive | – | inactive | inactive | 7.56% (inactive) | 17.4 | 25.7 | inactive
C=C(C)C1COc2cc3oc(=O)ccc3cc2O1 (stereo unspecified) | inactive | – | inactive | inactive | 14.3% (inactive) | 12.5 | 28.8 | inactive
C=C1C2CC[C@@]3(C)C(c4ccoc4)OC(=O)C[C@@]13OC1CC(=O)C(C)(C)C(C(O)C(=O)OC)[C@]12C (stereo partly specified) | 2.51 µM (active) | inactive | inactive | inactive | -0.848% (inactive) | 11.1 | 18.5 | inactive
COC1C(O)C(CO)OC1n1c(Br)nc2c(=O)[nH]c(N)nc21 (stereo unspecified) | inactive | – | inactive | inactive | 1.73% (inactive) | 0.309 | 3.63 | inactive
O=c1cc(-c2ccc(O)c(O)c2)oc2ccccc12 | 15.8 µM (active) | inactive | inactive | inactive | 2.38% (inactive) | -4.12 | 2.75 | inactive
[N-]=[N+]=Nc1nc2c(N)ncnc2n1C1OC(CO)C(O)C1O (stereo unspecified) | inactive | – | inactive | inactive | -16.2% (inactive) | 12.5 | 1.58 | inactive
CO[C@]1(NC(=O)C(C(=O)O)c2ccc(O)cc2)C(=O)N2C(C(=O)O)=C(CSc3nnnn3C)COC21 (stereo partly specified) | inactive | – | inactive | inactive | 9.58% (inactive) | 18.1 | 35.5 | inactive
COc1ccc(C2CC(=O)c3c(O)cc(O)cc3O2)cc1O (stereo unspecified) | 15.8 µM (active) | – | inactive | inactive | 3.83% (inactive) | 3.05 | 6.13 | inactive
NC(CCC(=O)NC(CCSC(CC(=O)O)C(=O)O)C(=O)NCC(=O)O)C(=O)O (stereo unspecified) | inactive | – | inactive | inactive | 6.92% (inactive) | 13.3 | 21.2 | inactive
CC(=O)OC1CCC2(C)C(=CC=C3C2CCC2(C)C3CCC2C(C)/C=C/C(C)C(C)C)C1(C)C (stereo unspecified) | inactive | – | inactive | inactive | 1.79% (inactive) | 12.2 | 14.9 | inactive
COc1ccc(C2OC3C(CO)OC(n4cnc5c(=O)[nH]c(N)nc54)C3O2)cc1 (stereo unspecified) | inactive | – | inactive | inactive | 1.28% (inactive) | 11.1 | 13.1 | inactive
NC1=NCCN1CC(=O)O | inactive | – | inactive | inactive | 4.53% (inactive) | 1.34 | 10.9 | inactive
O=C(O)c1cc2cc(Cl)ccc2[nH]1 | inactive | – | inactive | inactive | 4.59% (inactive) | 19.5 | 25.3 | inactive
CC1CC[C@@]2(OC1)OC1CC3C4CC[C@@H]5CC(O)CC[C@@]5(C)C4CC[C@]3(C)C1C2C (stereo partly specified) | inactive | – | inactive | inactive | 4.69% (inactive) | 11.7 | 17.1 | inactive
O=C(O)C(O)[C@@](O)(Cc1ccc(O)cc1)C(=O)O (stereo partly specified) | inactive | – | inactive | inactive | 5.41% (inactive) | 10.8 | 18.1 | inactive
CC(C)C(N)C(=O)NC(Cc1c[nH]c2ccccc12)C(=O)O (stereo unspecified) | inactive | – | inactive | inactive | 7.82% (inactive) | 15.4 | 28.4 | inactive
